The results in this text go back to PubChem BioAssay.

Experiment [1] is described as follows: polyglutamine-triggered caspase-3 activation inhibitors, cell-based (AID 1583). The conditions noted are these: polyglutamine-induced caspase-3 activation, cell assay; stronger effect = higher value;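 tested at 10 µM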.
Experiment [2] in a line: suppressors of polyQ aggregation in yeast, 75Q-TubU reporter (AID 1593). As to conditions: Yeast 75Q polyglutamine aggregation reporter.
The nature of experiment [3]: rescue of polyQ-huntingtin neuronal dysfunction in worms, whole organism, C. elegans mechanosensory neurons, N-terminal huntingtin (AID 1599). As to conditions: touch response, stronger effect = higher value.
A short description of experiment [4]: inhibitors of mitochondrial cytochrome c release, biochemical, purified mitochondria (AID 1603).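 Also: mouse liver mitochondria challenged with calcium chloride; signal normalized to the plate average as 100%.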 The conditions noted are these: stronger effect = lower value.
The nature of experiment [5]: inhibitors of polyQ protein aggregation (AID 1604). The conditions noted are these: polyglutamine-induced protein aggregation inhibition assay; stronger effect = higher value; tested at 2.5 µM.
Experiment [6] is described as follows: enhancers of glutamate uptake in motor neurons, MN-1 cell line (AID 1612).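 Also: tested at 1 µM final; 0% = mean of DMSO vehicle wells on each plate; positive means more glutamate uptake than control and negative means less.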 As to conditions: MN-1 motor neuron cells, stronger effect = higher value.
A short description of experiment [7]: reducers of polyQ inclusions in PC12 cells, cell-based, NGF-treated PC12, GFPQ80 (AID 1614).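 Also: lower means fewer inclusions and 0 means no inclusions at all.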 The conditions noted are these: PC12 NGF-treated GFP-polyQ80 inclusion reduction.
Experiment [8] is described as follows: suppressors of polyglutamine aggregation in yeast, 75Q-TubH (AID 1616). As to conditions: S. cerevisiae 75Q-TubH polyglutamine aggregation suppression; stronger effect = higher value.
Experiment [9] is described as follows: circadian clock period modulators, cell-based, LOPAC library, luminescence reporter (AID 2774; call rule not given here;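 also: values are relative to mean of DMSO wells on each plate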). As to conditions: circadian reporter cells, at 7 µM, actives lie on both sides.
Experiment [10] can be described thus: liver-stage malaria parasite growth inhibition, primary screen, cell-based, HepG2, luciferase luminescence, HepG2 viability (AID 624349; in the data active = parasite load remaining mostly below about 12%, no sharp cut-off; inactive = mostly above about 10%;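 also: 100% = mean of DMSO negative control wells on the same plate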). As to conditions: P. berghei liver stage in HepG2, luciferase luminescence, concentration not given here; parasite load remaining: stronger effect = lower value; viability: measured here: HepG2 viability without parasites.
In experiment [11] the target is 6-phosphogluconate dehydrogenase, decarboxylating (Homo sapiens) (UniProt P52209). Description: 6PGD enzyme inhibitors, primary screen, biochemical, human, recombinant enzyme, NADPH absorbance (AID 1159550). As to conditions: recombinant 6PGD, NADPH absorbance 341 nm; at 10 µM; stronger effect = higher value.
Experiment [12] concerns Aerobactin synthetase IucA (Klebsiella pneumoniae hvKP1). Description: Biochemical IucA enzyme inhibition primary screen of the Spectrum library (AID 1346200; call rule not given here;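 also: 100% = wells without compound and 0% = wells lacking enzyme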). As to conditions: malachite green pyrophosphate, A620, at 8 µM, stronger effect = lower value.
Experiment [13] can be described thus: sensitizers of A549 cells to miR-34 induction, primary screen, imaging, A549 dox-inducible miR-34, nuclei and caspase counts (AID 1347080;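 active = compounds whose cell count with miR-34 switched on is under 0.7 times the count with it off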). The conditions noted are these: A549 miR-34 inducible, Hoechst nuclei count, 48 h.
The target of experiment [14] is Mitogen-activated protein kinase 7 (Homo sapiens) (UniProt Q13164). The experiment can be described thus: ERK5 transactivation activators in reporter cells, primary screen, cell-based, HTS (AID 1508626;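 active = luciferase signal above three times the same-plate solvent-only control wells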;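 also: luciferase driven by Gal4-ERK5 fusion binding five Gal4 sites before minimal TATA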). The conditions noted are these: HeLa Gal4-ERK5 transactivation, 18 h, at 5 µM, stronger effect = higher value.
Experiment [15] is described as follows: viability rescue of complex I mutant cybrids, primary screen, cell-based, galactose medium, ATP luminescence (AID 1645843;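 active = z-score of at least 1.8 in each of two replicates, scored against plate mean and spread of sample wells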;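 also: positive z means more ATP and so rescue of galactose-driven cybrid death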). The conditions noted are these: complex I mutant cybrid cells, 72 h, stronger effect = higher value.
The nature of experiment [16]: differential killing of epithelial or mesenchymal cells, primary screen, imaging, PC-3E GFP, TEM4-18 mCherry, co-culture (AID 1345086;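 active = compounds killing one labelled cell type while sparing the other, by normalised counts and ratio limits, not self-fluorescent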;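 as to all read-outs here: cells exposed to compound for 72 h before imaging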;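 as to red/green cell ratio (normalised): normalised mesenchymal count divided by normalised epithelial count so high means epithelial killing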). As to conditions: imaging cell counts, at 1 µM; for red/green cell ratio (normalised): actives lie on both sides.
Experiment [17] deals with NAD(+) hydrolase SARM1 (Homo sapiens) (UniProt Q6SZW1). Description: SARM1 TIR NADase inhibitors, cell lysate, NAD-Glo luminescence (AID 1508614;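 active = compound whose remaining NAD level is above about 45 nM, limit read from the data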;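 also: higher remaining NAD means stronger inhibition of SARM1 NADase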). As to conditions: SAM-TIR HEK293T lysate NADase, at 1 µM, stronger effect = higher value.
The nature of experiment [18]: survival rescue of mitochondrial mutant cells in low glucose, primary screen, MELAS cybrids, Rieske KO mouse fibroblasts, CellTiter-Glo (AID 1508586;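 active = mean z-score across replicates of 1.96 or higher in either the MELAS or the Rieske mutant cell line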;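 also: z relative to plate mean and SD of compound and empty wells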). For orientation: ATP-based viability assays read luminescence as a measure of living cells.
The target of experiment [19] is ATP-dependent translocase ABCB1 (Homo sapiens) (UniProt P08183). Description: MDR1 (ABCB1) efflux transporter inhibition, cell-based (AID 377; in the data active = fluorescence slope change above about 50%). As to conditions: MDR1-expressing cells, fluorescent substrate accumulation slope; stronger effect = higher value; concentration not given here.
Experiment [20] is described as follows: hESC survival regulators, cell-based (AID 493140; call rule not given here;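 also: cells exposed to compounds for four days before counting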). The conditions noted are these: human embryonic stem cell survival screen; stronger effect = higher value.
The mark [21] stands for this setting: measured here: relative caspase fold change +Dox/-Dox.
Setting [22] is: measured here: total cells with miR-34 induction, stronger effect = lower value.
Where [23] appears, read: measured here: total cells without miR-34 induction.
Where [24] appears, read: measured here: epithelial PC-3E GFP cell survival.
Setting [25] is: measured here: mesenchymal TEM4-18 mCherry cell survival.

The structures appear in SMILES notation. Several values for one entry are separate records, joined by “and”; a condition that tells them apart may be missing. Equal values may be shown once. Results filed as inconclusive are left out. For some assays here: Potency and affinity values are given separately. Activity calls are given as the source filed them.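 The calls were made as follows, unless noted: active = at least 20% inhibition of 6-phosphogluconate dehydrogenase activity; inactive = the rest.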

By inhibition is commonly meant the relative decrease from the control value, in per cent. One may read the viability as a read-out of living cells in per cent, often relative to untreated cells.

Chain of Mitogen-activated protein kinase 7 (Homo sapiens) (Q13164 whole entry, looked up, the tested form may be a part): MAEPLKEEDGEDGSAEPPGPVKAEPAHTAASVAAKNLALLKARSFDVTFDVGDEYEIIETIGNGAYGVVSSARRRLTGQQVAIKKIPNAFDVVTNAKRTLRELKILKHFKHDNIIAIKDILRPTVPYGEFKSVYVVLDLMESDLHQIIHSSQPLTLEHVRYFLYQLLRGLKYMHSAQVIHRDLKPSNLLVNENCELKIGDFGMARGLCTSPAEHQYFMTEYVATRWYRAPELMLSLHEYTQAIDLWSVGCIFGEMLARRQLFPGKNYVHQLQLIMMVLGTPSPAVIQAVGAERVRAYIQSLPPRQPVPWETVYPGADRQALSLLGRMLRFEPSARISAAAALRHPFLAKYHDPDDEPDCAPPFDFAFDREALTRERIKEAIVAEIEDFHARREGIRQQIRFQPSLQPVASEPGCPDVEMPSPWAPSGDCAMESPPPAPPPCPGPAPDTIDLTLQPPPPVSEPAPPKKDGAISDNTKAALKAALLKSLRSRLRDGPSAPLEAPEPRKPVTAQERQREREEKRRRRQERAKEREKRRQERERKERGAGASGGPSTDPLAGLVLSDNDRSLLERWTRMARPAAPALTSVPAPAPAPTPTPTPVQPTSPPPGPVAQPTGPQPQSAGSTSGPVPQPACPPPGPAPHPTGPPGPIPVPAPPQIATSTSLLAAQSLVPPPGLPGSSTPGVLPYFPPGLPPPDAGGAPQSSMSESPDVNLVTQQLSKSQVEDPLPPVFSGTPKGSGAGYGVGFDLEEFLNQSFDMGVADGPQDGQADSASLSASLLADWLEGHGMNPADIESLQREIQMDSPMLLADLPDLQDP
Chain of NAD(+) hydrolase SARM1 (Homo sapiens) (Q6SZW1 whole entry, looked up): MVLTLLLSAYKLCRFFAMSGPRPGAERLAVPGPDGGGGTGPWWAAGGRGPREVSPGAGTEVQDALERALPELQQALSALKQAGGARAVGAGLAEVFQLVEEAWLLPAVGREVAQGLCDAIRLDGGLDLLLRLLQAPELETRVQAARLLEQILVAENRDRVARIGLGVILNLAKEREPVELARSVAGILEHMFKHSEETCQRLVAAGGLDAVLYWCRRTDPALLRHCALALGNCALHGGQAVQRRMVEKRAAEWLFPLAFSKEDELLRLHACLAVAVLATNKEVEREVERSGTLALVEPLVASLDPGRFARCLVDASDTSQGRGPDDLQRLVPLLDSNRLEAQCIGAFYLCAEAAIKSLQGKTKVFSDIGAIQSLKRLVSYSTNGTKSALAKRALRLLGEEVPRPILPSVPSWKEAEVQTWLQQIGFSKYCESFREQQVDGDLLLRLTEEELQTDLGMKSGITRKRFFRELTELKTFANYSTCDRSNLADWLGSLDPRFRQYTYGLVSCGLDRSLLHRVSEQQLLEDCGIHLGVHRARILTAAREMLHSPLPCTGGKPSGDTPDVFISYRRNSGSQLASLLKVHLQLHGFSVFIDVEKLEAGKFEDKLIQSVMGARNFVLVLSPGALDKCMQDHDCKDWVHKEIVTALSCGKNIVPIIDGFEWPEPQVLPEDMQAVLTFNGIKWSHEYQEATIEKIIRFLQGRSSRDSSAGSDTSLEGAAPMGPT
Chain of 6-phosphogluconate dehydrogenase, decarboxylating (Homo sapiens) (P52209 whole entry, looked up): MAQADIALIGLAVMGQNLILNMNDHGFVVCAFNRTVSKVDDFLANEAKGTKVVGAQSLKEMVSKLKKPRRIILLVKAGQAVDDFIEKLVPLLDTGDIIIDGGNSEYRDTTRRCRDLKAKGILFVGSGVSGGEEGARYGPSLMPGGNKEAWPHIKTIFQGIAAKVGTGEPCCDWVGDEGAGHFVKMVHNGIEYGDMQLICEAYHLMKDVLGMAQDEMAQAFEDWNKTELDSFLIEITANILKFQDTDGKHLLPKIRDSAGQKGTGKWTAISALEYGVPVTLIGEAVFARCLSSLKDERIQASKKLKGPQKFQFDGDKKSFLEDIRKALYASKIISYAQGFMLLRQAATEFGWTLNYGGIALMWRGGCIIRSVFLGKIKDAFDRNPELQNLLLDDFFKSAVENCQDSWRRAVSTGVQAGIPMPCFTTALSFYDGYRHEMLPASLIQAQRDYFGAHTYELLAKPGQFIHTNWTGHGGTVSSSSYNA
Chain of ATP-dependent translocase ABCB1 (Homo sapiens) (P08183 whole entry, looked up): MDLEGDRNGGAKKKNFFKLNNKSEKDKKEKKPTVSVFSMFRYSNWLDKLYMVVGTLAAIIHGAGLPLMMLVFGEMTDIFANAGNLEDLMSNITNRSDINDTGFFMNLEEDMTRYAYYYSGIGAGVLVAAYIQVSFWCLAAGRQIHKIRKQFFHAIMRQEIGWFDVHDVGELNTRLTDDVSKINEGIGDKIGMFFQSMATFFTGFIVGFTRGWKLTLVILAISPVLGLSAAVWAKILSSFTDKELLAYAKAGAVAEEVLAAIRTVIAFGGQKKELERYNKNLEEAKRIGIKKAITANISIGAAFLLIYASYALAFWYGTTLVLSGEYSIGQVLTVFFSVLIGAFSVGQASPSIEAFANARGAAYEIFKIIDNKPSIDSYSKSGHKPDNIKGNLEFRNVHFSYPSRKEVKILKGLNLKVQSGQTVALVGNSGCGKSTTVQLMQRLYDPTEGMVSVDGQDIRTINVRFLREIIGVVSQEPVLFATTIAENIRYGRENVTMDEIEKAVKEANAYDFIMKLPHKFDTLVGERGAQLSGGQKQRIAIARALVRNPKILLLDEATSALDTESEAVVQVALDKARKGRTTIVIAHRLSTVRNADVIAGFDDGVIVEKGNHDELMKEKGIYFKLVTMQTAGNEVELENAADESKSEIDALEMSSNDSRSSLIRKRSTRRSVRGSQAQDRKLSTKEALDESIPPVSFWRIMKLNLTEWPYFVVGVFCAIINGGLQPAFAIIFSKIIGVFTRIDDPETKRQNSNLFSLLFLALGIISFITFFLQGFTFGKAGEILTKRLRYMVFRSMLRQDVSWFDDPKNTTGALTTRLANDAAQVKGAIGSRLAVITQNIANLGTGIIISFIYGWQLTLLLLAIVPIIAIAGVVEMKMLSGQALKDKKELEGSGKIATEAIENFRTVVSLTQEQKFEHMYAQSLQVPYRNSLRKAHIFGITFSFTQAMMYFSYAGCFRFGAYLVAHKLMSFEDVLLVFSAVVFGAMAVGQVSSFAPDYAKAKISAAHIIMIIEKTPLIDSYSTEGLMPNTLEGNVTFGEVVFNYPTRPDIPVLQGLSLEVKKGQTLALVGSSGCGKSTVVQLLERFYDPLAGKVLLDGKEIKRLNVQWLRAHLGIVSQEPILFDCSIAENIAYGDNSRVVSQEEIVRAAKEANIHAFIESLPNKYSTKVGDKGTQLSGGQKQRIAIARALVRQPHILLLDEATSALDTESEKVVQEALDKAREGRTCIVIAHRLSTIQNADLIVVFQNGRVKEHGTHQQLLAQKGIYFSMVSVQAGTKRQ

`NC(=NCCC[C@H](N)C(=O)O)N[N+](=O)[O-]`: the inhibition is -12.4% and -12.2% in experiment [1]; 3.83% (inactive) in [11]. The score in [2] is 0.79 and 1.25. Moreover, in [3], the rescue above control is -0.39 and 5.97. Besides, the cytochrome c release ratio in experiment [4] is 0.94 and 0.84. For the same molecule, in experiment [5], the inhibition of aggregation is 34.7% and 12.9%. The glutamate uptake change in [6] is 19.3% and -1.48%. Also, in experiment [7], the inclusion score was 2. In addition, in experiment [8], the aggregation suppression score is 1.04 and 1.38. For the same molecule, in experiment [9], the period change was 0.04 h (inactive). In addition, the parasite load remaining in experiment [10] is 100% (inactive). Besides, the viability in [10] was found to be 68.5%. In addition, in experiment [12], the activity remaining was 121% (inactive). Further, the fold change is 1.02 (inactive) in experiment [13] (stronger effect = lower value) and 0.79 in [13] (setting [21]). The cell count in [13] (setting [22]) stood at 10000; in [13] (setting [23]), 9830. Also, in [14], the luciferase signal was 44 AU (inactive). In experiment [15], the z-score was 0.525 (inactive).

As for `c1ccc(N=Nc2ccccc2)cc1`, the results for the inhibition in experiment [1] and in experiment [11] were -11.7% and 14.4% (inactive), respectively. The score in experiment [2] was found to be 0.28. For the same molecule, in experiment [3], the rescue above control stood at 6.73. Also, the cytochrome c release ratio in experiment [4] amounted to 0.73. Also, the inhibition of aggregation in experiment [5] was 88.8%. Further, the glutamate uptake change in [6] was -16%. In experiment [8], the aggregation suppression score turned out to be 0.313. Besides, the parasite load remaining in experiment [10] is 103% (inactive). Further, in experiment [10], the viability was 66.9%. The red/green cell ratio (normalised) in [16] is 0.85 (inactive). Further, the figures for the normalised cell number in experiment [16] (setting [24]) and in experiment [16] (setting [25]) were 1.3 and 1.1, respectively. The activity remaining in experiment [12] was 103% (inactive). Besides, the luciferase signal in experiment [14] is 40 AU (inactive).

Consider `CCCCOC(=O)c1ccccc1C(=O)OCCCC`, for which the parasite load remaining in experiment [10] is 68.9% (inactive). Also, the viability in [10] was found to be 91.7%. The inhibition in experiment [11] is 4.37% (inactive). For the same molecule, the red/green cell ratio (normalised) in experiment [16] was 1.22 (inactive). The normalised cell number was found to be 0.78 in experiment [16] (setting [24]) and 0.95 in experiment [16] (setting [25]). Moreover, the results for the fold change in experiment [13] (stronger effect = lower value) and in experiment [13] (setting [21]) were 0.891 (inactive) and 1.43, respectively. Also, the cell count in experiment [13] (setting [22]) was found to be 10600; in experiment [13] (setting [23]), 11900. Moreover, the remaining NAD in experiment [17] is 10 nM (inactive). For the same molecule, the luciferase signal in [14] was 76 AU (inactive).

On to `COc1nc(NC(C)C)nc(NC(C)C)n1`, for which the inhibition in experiment [11] is -20.6% (inactive). For the same molecule, the activity remaining in [12] was 117% (inactive).

Turning to `O=C1CCCN1CC#CCN1CCCC1`, the results for the inhibition in experiment [1] and in experiment [11] were 17.7% and -3.4% (inactive), respectively. Moreover, the score in [2] turned out to be 1.21. In [3], this molecule gave a rescue above control of 3.59. The cytochrome c release ratio in experiment [4] worked out at 0.97. This molecule gave an inhibition of aggregation in experiment [5] of 79.6%. Besides, the glutamate uptake change in [6] was determined as 5.01%. In [7], this molecule came in with an inclusion score of 1. The molecule further gave an aggregation suppression score in experiment [8] of 1.3. Also, the period change in experiment [9] is 0.015 h (inactive). Further, in experiment [10], the parasite load remaining was 75.3% (inactive) and 41.2% (inactive). The viability in experiment [10] is 88.4% and 99%. The activity remaining in experiment [12] was 119% (inactive). Further, the fold change in experiment [13] (stronger effect = lower value) was 1.1 (inactive) and 0.966 (inactive) and 0.92 (inactive); in experiment [13] (setting [21]), 0.937 and 0.652 and 1.46. The cell count in experiment [13] (setting [22]) was 11000 and 8640 and 10100; in experiment [13] (setting [23]) it was 10100 and 8940 and 11000. In addition, the z-score in experiment [18] (MELAS cybrid survival, CellTiter-Glo 48 h, stronger effect = higher value) is -0.379 (inactive); in experiment [18] (Rieske KO mouse fibroblast survival, CellTiter-Glo 72 h), -0.277; in experiment [15], 0.355 (inactive) and 1.75 (inactive) and 0.67 (inactive). In addition, the luciferase signal in experiment [14] was 44 AU (inactive).

Regarding `CNc1ccccc1C(=O)O`, in experiment [11], the inhibition was 18.3% (inactive). The red/green cell ratio (normalised) in [16] was 0.85 (inactive). Besides, the normalised cell number came to 1.13 in [16] (setting [24]) and 0.95 in [16] (setting [25]). Also, in experiment [14], the luciferase signal was 76 AU (inactive).

As for `CNC(=O)Oc1ccccc1OC(C)C`, the inhibition in [11] is -1.91% (inactive). Further, the red/green cell ratio (normalised) in experiment [16] is 1 (inactive). The normalised cell number worked out at 1.06 in experiment [16] (setting [24]) and 1.05 in [16] (setting [25]). The fold change in [13] (stronger effect = lower value) was 0.96 (inactive); in experiment [13] (setting [21]), 0.908. In addition, the cell count worked out at 8560 in experiment [13] (setting [22]) and 8930 in [13] (setting [23]). For the same molecule, the remaining NAD in experiment [17] is 10 nM (inactive). Further, in [14], the luciferase signal was 88 AU (inactive).

On to `COC(=O)/C(C)=C\CC12OC(C)(C)C3CC(C=C4C(=O)c5c(OC)c6c(c(CC=C(C)C)c5OC431)OC(C)(CCC=C(C)C)C=C6)C2=O` (configuration not stated), for which the inhibition in [11] is -0.84% (inactive). In [12], the activity remaining is 98.7% (inactive).

`C=C1C2CC[C@@]3(C)[C@H](c4ccoc4)OC(=O)C[C@]13O[C@H]1CC(=O)C(C)(C)[C@H](C(OC(C)=O)C(=O)OC)[C@@]21C` (some centres not stated): in [11], the inhibition was 6.78% (inactive). The activity remaining in experiment [12] is 88.1% (inactive).

`COC1=CC23CCCN2CCc2cc4c(cc2C3C1O)OCO4` (configuration not stated): in experiment [11], the inhibition is -9.46% (inactive). The activity remaining in [12] was 108% (inactive).

Turning to `CNC(=O)N(C)c1nnc(C(C)(C)C)s1`, the inhibition in experiment [11] was -12.3% (inactive). In addition, the activity remaining in [12] is 98% (inactive).

For `COc1ccc2c(c1OC)C(=O)O[C@@H]2[C@H]1c2cc3c(cc2CCN1C)OCO3`, the fluorescence slope change in [19] is 159% (active). The survival in experiment [20] was 7.17 (inactive). For the same molecule, in experiment [10], the parasite load remaining was 124% (inactive) and 81.5% (inactive) and 40.1% (inactive). Also, the viability in experiment [10] was 101% and 75.4% and 98.1%. The inhibition in experiment [11] was 6.9% (inactive). For the same molecule, the red/green cell ratio (normalised) in experiment [16] is 1.06 (inactive). Besides, the normalised cell number in experiment [16] (setting [24]) worked out at 1.07; in [16] (setting [25]), 1.13. Moreover, the fold change in experiment [13] (stronger effect = lower value) is 0.884 (inactive); in [13] (stronger effect = lower value, cell number ratio, induced over uninduced), 0.838 (inactive); in experiment [13] (setting [21]) it was 1.51 and 2.25. Also, the cell count in [13] (setting [22]) is 8490 and 11200; in [13] (setting [23]), 10100 and 12700. Besides, the remaining NAD in experiment [17] was 10 nM (inactive). Besides, the luciferase signal in experiment [14] is 84 AU (inactive).
